# According to PubChem BioAssay AID589 (National Center for Advancing Translational Sciences (NCATS), 2007):
# Among all 59,000 compounds or so, about 6,200 (11%) were called active. Another 9% or so got no clear call; they are omitted. Cut-off read from the data, not from the text of the source: active = max dye-equivalent concentration above about 10 nM; inconclusive = mostly about 1.1 nM to 9.6 nM; inactive = weaker than that. The entries come from a sample that favours actives as a whole.
# Experiment: qHTS Assay for Spectroscopic Profiling in 4-MU Spectral Region
# Conditions: compound autofluorescence, 340/450 nm, 4-MU equivalents; stronger effect = higher value
# Summary of the method: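 Intrinsic fluorescence at 340/450 nm (ex/em) was read after 15 min at room temperature in pH 8.0, 100 mM Tris. Each compound concentration expressed as 4-MU-equivalent concentration from a six-point 4-MU standard series on each plate.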
row,Compound,max dye-equivalent concentration
1,COc1ccc(C2C3=C(CC(C)(C)CC3=O)Oc3ncn4nc(-c5cccnc5)nc4c32)cc1OC (centres undefined),inactive
2,Cc1ccc(C(=O)O)cc1S(=O)(=O)NCC1CCCO1 (centres undefined),inactive
3,CCOC(=O)c1ccc(NC(=O)CS(=O)(=O)c2cn(CC)c3ccccc23)cc1,inactive
4,C[C@@H]1CC[C@H]2[C@H](C)[C@H]3[C@H](C[C@H]4[C@@H]5CC=C6C[C@@H](O)CC[C@@]6(C)[C@@H]5C[C@@H](O)[C@]34C)N2C1,inactive
5,CCOC(=O)C1(C(F)(F)F)N=C(N(C)C)OC(N(C)C)=N1,inactive
6,O=C(CSc1nnc(-c2ccccc2)o1)N1CCOCC1,inactive
7,COC(=O)c1ccc(NC(=O)C(C)N2C(=O)c3ccccc3C2=O)cc1 (centres undefined),inactive
8,CCOC(=O)c1ccc(CS(=O)c2ccc(Cl)cc2)o1 (centres undefined),inactive
9,CCCc1nnc(NC(=O)c2cc(OC)cc(OC)c2)s1,inactive
10,O=C(Nc1ccncc1)c1c(F)cccc1F,inactive
11,O=C(COc1ccc2c3c(c(=O)oc2c1)CCC3)NC1CCCCC1,64 nM (active)
12,O=C(Nc1cccnc1)c1ccc2c(c1)OCO2,inactive
13,Cc1c(S(=O)(=O)O)ccc(N=Nc2c(O)c(C(=O)O)cc3ccccc23)c1Cl,11 nM (active)
14,COc1ccc(-n2c(SCC(=O)NCc3cccs3)nnc2-c2ccoc2C)cc1,23 nM (active)
15,O=c1cc(-c2ccccc2)[nH]c2nc(Cl)ccc12,76 nM (active)
16,Cc1cccc(Cn2c(N3CCN(c4ccccc4)CC3)nc3c2c(=O)n(C)c(=O)n3C)c1,inactive
17,CCOc1ccc2nc(NC(=O)CSc3nc4c(c(=O)n(C)c(=O)n4C)n3CC)sc2c1,inactive
18,O=C(O)CN(Cc1ccco1)S(=O)(=O)c1ccc(F)cc1,inactive
19,O=C(c1ccc2c(c1)C(=O)N(c1ccc(Cl)cc1)C2=O)N1CCN(c2ccccn2)CC1,inactive
20,Nc1cc(=O)nc(SCc2ccccc2)n1Cc1ccco1,inactive
21,COC(=O)C1=C(C)NC(=O)NC1/C=C/c1ccccc1 (centres undefined),inactive
22,CS(=O)(=O)N1CCC2(CC1)CN(Cc1ccccc1)C2,inactive
23,CCC(=O)N(Cc1cc2cc(OC)ccc2[nH]c1=O)c1ccccc1C,200 nM (active)
24,CC(=O)c1c(C)n(-c2ccc(N(C)C)cc2)c2ccc(OCC(N)=O)cc12,inactive
25,CCOC(=O)c1cc(-c2ccc(Cl)s2)nc2c1c(C)nn2C,180 nM (active)
26,O=C1CSC(=O)N1CCOCCN1C(=O)CSC1=O,inactive
27,Cc1ccc(Cn2c(C)nc3c(c2=O)c2nc4ccccc4nc2n3Cc2ccco2)cc1,760 nM (active)
28,c1ccc(-c2nnc3n2NC(c2ccc4c(c2)OCO4)S3)cc1 (centres undefined),inactive
29,CCOc1ccc2[nH]c(=O)c(C(c3nnnn3CCOC)N3CCOCC3)cc2c1 (centres undefined),720 nM (active)
